# Rows were chosen to be rich in hits. Some 17% of all compounds tested hit in one or more screens of this group.
# ATXN2 expr inh: reduces ATXN2 reporter expression in HEK-293 cells. HEK-293 ATXN2-luciferase reporter, luminescence, 24 h. Potency, µM (series often up to 57 µM), usual class: inhibitors. hit rate 0.72% among 360,000. AID 1745845; further: nearly all actives have a fitted effect of over 55% in size
#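 qHTS (up to 57 uM final) was run with 24 h compound exposure of reporter cells at 37 °C. Each well was multiplexed: SteadyGlo luminescence measured ATXN2-luciferase expression after a fluorogenic Gly-Phe-AFC viability readout (25 uM final).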
# HepG2 tox: counter-screen for TGF-b inhibitors: cytotoxicity in HepG2 cells; AID 588856; Potency, µM (titrated, usually from 46.1 µM), usual class: cytotoxic; hit rate 0.76% among 410,000; HepG2 CAGA-GFP viability, ATP luminescence, 18 h
#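 CellTiter-Glo luminescence gave cytotoxicity after 18 hours at 37 degrees C. The cells were HepG2 CAGA-GFP in 1% FBS DMEM, stimulated with 500 pg/mL TGF-beta after compound addition. %Activity was normalised to no-cell wells (complete cell-killing) and DMSO (no toxicity), and curves were fitted and classified.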
# DT40 TDP1 no CPT: qHTS for Inhibitors of human tyrosyl-DNA phosphodiesterase 1 (TDP1): qHTS in cells in absence of CPT; hit rate 15% among 420,000; AID 686978, 2013; DT40 Tdp1-/- hTDP1 cells, no CPT, ATP luminescence, 48 h; Potency, µM (titrated, usually from 46.2 µM), actives largely listed as inhibitors; further: nearly all actives have a fitted effect of over 55% in size
#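 Chicken DT40 Tdp1-/- cells stably complemented with human TDP1 were seeded at 400 cells/well with DMSO in place of 20 nM camptothecin. After compound pinning, cells grew at least 48 hr at 37 °C; viability read by CellTiter-Glo luminescence.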
# TGFb inhibitor: inhibitors of TGF-b signaling; HepG2 CAGA-GFP TGF-b/SMAD3 reporter, GFP fluorescence, 18 h; TGF-beta stimulated, 500 pg/mL final; Potency, µM (highest dose often 46.1 µM), actives largely listed as inhibitors; hit rate 1.2% among 410,000; further: nearly all actives have a fitted effect of over 65% in size
#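 Inhibition was scored as loss of TGF-beta-induced (500 pg/mL final, 18 hours, 37 degrees C) GFP in HEPG2 cells carrying a CAGA-GFP reporter, in DMEM with 1% FBS. Well GFP was summed per cell; Activity was normalised to unstimulated and stimulated DMSO wells, then concentration-response fitting.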
# TDP1 cell CPT: growth inhibition of DT40 Tdp1-/-;hTDP1 cells with camptothecin (screen for TDP1 inhibitors); hit rate 12% among 420,000; chicken DT40 Tdp1-/-;hTDP1 cells + 20 nM CPT, ATP luminescence, 48 h; Potency, µM (series often up to 46.2 µM), actives largely listed as inhibitors; further: nearly all actives have a fitted effect of over 55% in size
#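 Chicken DT40 Tdp1-/- cells stably complemented with human TDP1 were seeded at 400 cells/well in medium containing 20 nM camptothecin, exposed to pin-transferred compounds, and grown at 37 °C for at least 48 hr. Viability was read as ATP luminescence.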
# S2 tox: cell viability loss in ATXN counter-screen; S2 cells (HEK-293 line with an ATXN2-luciferase reporter) viability, CellTiter-Fluor protease fluorescence, 24 h; Potency, µM (titrated, usually from 56.7 µM), most hits filed as cytotoxic; hit rate 0.49% among 400,000; AID 651635; further: nearly all actives have a fitted effect of over 40% in size
# Numbers stand for hits; - = inactive; ? = inconclusive; . = no result shown; [ ] = remark or other dose. The call rests on the fitted dose curve; in most records, active means well fitted curve in the direction sought with a large enough effect; inconclusive means small, poorly fitted or top-dose-only effect, or another doubt; inactive means no such curve, though single readings can be large; an effect the other way counts as inactive or inconclusive.
SMILES,ATXN2 expr inh,HepG2 tox,DT40 TDP1 no CPT,TGFb inhibitor,TDP1 cell CPT,S2 tox
CC1=NN(C(=O)c2cccc(Cn3nc(C)c([N+](=O)[O-])c3C)c2)C(O)(C(F)(F)F)C1 (stereo unspecified),-,-,?,-,-,-
CCOC(=O)c1cccc(NS(=O)(=O)c2ccc(-c3cnc(C4CC4)o3)cc2)c1,-,-,2.6µM,?,2.3µM,?
Oc1ccc(Nc2ncnc3c2oc2ccccc23)cc1,.,-,15µM,?,?,?
COC(=O)[C@@H]1Cc2c([nH]c3ccccc23)C(C)(C)N1C(=O)CCl,?,-,23µM,?,18µM,?
Cc1ccc(C)c(Cn2c3ccccc3c3cnn(CC(=O)NCCN4CCOCC4)c(=O)c32)c1,-,-,18.4µM,-,16.4µM,-
O=C(Nc1cccc(C(F)(F)F)c1)Nc1ccon1,-,-,?,-,-,-
CS(=O)(=O)N1N=C(c2ccco2)CC1c1ccccc1Cl (stereo unspecified),-,-,-,-,-,-
COc1cc(-c2cc3nc(NCCc4ccc(S(N)(=O)=O)cc4)ccn3n2)cc(OC)c1OC,-,-,21µM,-,23µM,-
COc1ccc(CNC(=O)C[C@@H]2C=C[C@@H](NS(=O)(=O)c3cccc(OC)c3)[C@@H](CO)O2)cc1,.,.,-,.,-,.
COc1nn(CC(=O)N2N=C(C)CC2(O)C(F)(F)F)cc1[N+](=O)[O-] (stereo unspecified),-,-,-,-,-,-
Cc1nc(-c2ccc(F)cc2)sc1CCNC(=O)c1ccc(C(C)(C)C)cc1,-,-,16µM,?,15µM,?
COc1ccc(-c2cn3c(C)c(C(=O)NCc4ccc5c(c4)OCO5)sc3n2)cc1,-,-,-,-,-,-
Cc1ccc(S(=O)(=O)NN(Cc2ccccc2)Cc2ccccc2)cc1,.,-,-,-,-,-
N#Cc1sc2nc3c(c(-c4ccco4)c2c1N)CCCC3,-,-,23.1µM,-,?,-
COc1ccc(N(C(=O)c2snc(C(N)=O)c2N)C(C(=O)NCc2ccccc2)c2ccc(F)cc2)c(OC)c1 (stereo unspecified),-,-,?,-,26µM,-
O=C(Nc1cccc(Cl)c1)Nc1cccc(Cl)c1,-,-,12µM,-,15µM,-
COC(=O)c1cc(-c2c(C)oc3cc(OC(C)C)ccc3c2=O)c(C)o1,-,-,15µM,-,15µM,-
CN(C)CCNC(=O)c1cccc2c(-c3ccc(F)c(F)c3)coc12,-,-,?,-,?,-
Cc1nc(-c2ccc(F)cc2)sc1CCNC(=O)c1ccc(OC(C)C)cc1,?,-,?,-,?,?
CCOC(=O)C1CCN(S(=O)(=O)c2ccc3c4c(cccc24)C(=O)N3CC)CC1,-,-,-,-,-,.
O=C(C(Sc1ccccc1)c1ccccc1)N1CCN(c2ccccc2F)CC1 (stereo unspecified),-,-,23µM,-,?,-
COc1ccccc1C1CN(Cc2cccn2-c2ncccn2)Cc2ccccc2O1 (stereo unspecified),.,.,-,.,-[9.04 µM],?
COc1ncccc1C(=O)N1CCCC(N2CCN(c3cccc(Cl)c3)CC2)C1 (stereo unspecified),-,-,?,-,?,-
COc1cccc(-n2c(SCC(=O)Nc3cccc(C)c3)nc3c([nH]c4ccccc43)c2=O)c1,-,-,?,-,?,-
O=C1C(c2ccccc2)C2C=CC(C2)N1O (stereo unspecified),-,-,-,-,-,-
SMILES,ATXN2 expr inh,HepG2 tox,DT40 TDP1 no CPT,TGFb inhibitor,TDP1 cell CPT,S2 tox
CSc1cc(C)c(OCC(=O)Nc2ccc(NC(C)=O)cc2)c(C)c1,.,0.2µM,?,-,?,-
Cc1ccc(Cl)cc1Nc1nc2ccccc2c2nncn12,-,-,23µM,-,?,-
COc1cccc(NC(=O)Cn2c(=O)n(Cc3ccc(C(=O)NCc4ccc5c(c4)OCO5)cc3)c(=O)c3ccccc32)c1,-,-,-,?,-,-
CCOc1ccc(C(=O)N(CN2CCCC2=O)c2ccc(C)cc2)cc1,-,-,23µM,-,8.2µM,-
COc1cccc(N2CCN(c3ncnc4c3nc3n4CCCCC3)CC2)c1,?,-,10.3µM,?,16.4µM,-
CCN1N=C(c2ccccc2)Cn2c1nc1ccccc12,-,-,16µM,-,?,-
CCOC(=O)c1sc(N=NC2=C(O)CC(C)(C)CC2=O)c(C(=O)OCC)c1C,-,-,14.6µM,-,?,-
CN(Cc1ccccn1)C(=O)c1cc(COc2ccc(F)cc2Cl)on1,.,-,23µM,-,?,-
CCOC(=O)C1=C(N)Oc2cc(O)ccc2C1c1cccc([N+](=O)[O-])c1 (stereo unspecified),-[11.3 µM],-,16.4µM,-,?,-
Cc1cccc(C)c1NS(=O)(=O)c1ccc2c(c1)NC(=O)CO2,-,-,-,-,-,-
CCCc1c(-c2cccc(Cl)c2)ncn1CCc1ccccc1OC,?,.,16µM,.,?,22µM
CC(=O)c1ccc(NC(=O)C2(c3ccccc3)CCOCC2)cc1,-,-,-,-,-,-
Cc1cc(C)c(/C=C/c2onc(C)c2S(=O)(=O)N2CCC(C(=O)N(C)Cc3ccccc3)CC2)c(C)c1,.,-,?,?,?,.
Cc1cccc(NC(=O)Cn2c(=O)n(CCCS(=O)(=O)C3CCCCC3)c(=O)c3ccccc32)c1,-,-,?,?,-,-
COc1ccc(CCN(C)C(=O)c2cc(S(=O)(=O)N3CCCCCC3)ccc2OC)cc1OC,-,-,?,-,?,-
COc1ccc(C2=NS(=O)(=O)N(C)C(C(=O)Nc3ccc(OC)c(OC)c3)=C2)cc1,-,-,16.4µM,?,?,?
Cc1ccc(N(CC(=O)N2CCN(c3cccc(Cl)c3)CC2)S(=O)(=O)c2c(C)noc2C)cc1,-,-,?,?,?,-
O=C(C[C@H]1C/C=C\C[C@H](NC(=O)OCC2c3ccccc3-c3ccccc32)C(=O)OC[C@H]2CCCN2C1=O)NCCO,-,-,16.4µM,-,11.6µM,-
O=C(Nc1ccc(F)c(Cl)c1)C1Cc2c(-c3ccccc3Oc3ccccc3)ccnc2O1 (stereo unspecified),?,-,?,?,?,?
O=C(Nc1ccc(S(=O)(=O)N2CCCCC2)cc1)c1ccc(CN2CCOCC2)cc1,?,-,23µM,?,18µM,?
